# Bioassay records as filed in PubChem.
# SENP6 inh = SENP6 protease inhibition; Q9GZR1; Recombinant SENP6 catalytic domain, aminoluciferin luminescence; inhibition, % at 10 µM; actives 1.8% (n = 330,000);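 active means inhibition above about 50% at the single tested dose, limit read from the data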;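 further: plate controls were DMSO wells with enzyme for no effect and DMSO wells lacking enzyme for full effect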
# SENP8 block-1 = inhibitors of human SENP8 protease; purified SENP8, Z-RLRGG-aminoluciferin cleavage, luminescence; AID 2540; inhibition, % at 10 µM; Q96LD8; actives 1.2% (n = 330,000); in the data active means inhibition above about 50%
# Target sequence (Q96LD8 whole entry, looked up): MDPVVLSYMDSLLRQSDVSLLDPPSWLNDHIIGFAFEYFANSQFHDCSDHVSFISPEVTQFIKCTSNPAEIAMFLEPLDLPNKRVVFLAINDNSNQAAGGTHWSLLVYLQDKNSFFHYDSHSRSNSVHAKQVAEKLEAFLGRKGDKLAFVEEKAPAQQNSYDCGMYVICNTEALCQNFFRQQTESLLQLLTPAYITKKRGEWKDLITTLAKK
# SENP8 block-2 = inhibitors of human SENP8 protease; Q96LD8; recombinant SENP8, Nedd8 substrate fluorescence; inhibition, % at 20 µM; actives 0.64% (n = 360,000); in the data active means inhibition mostly above about 40%, no sharp cut-off; inactive means mostly below about 27%
# TRAIL sens C8 = caspase-8 TRAIL sensitization. actives 1% (n = 360,000). NB7+C8 cells + TRAIL, ATPlite viability luminescence. inhibition (viability loss, TRAIL sensitization), % at 10 µM;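 active means compounds causing at least 50% loss of cell viability in the single-dose screen, relative to plate controls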
# PPC-1+TRAIL kill = kills PPC-1 cancer cells in the presence of TRAIL; cell killing (% activity), % at 4 µM or 5 µM; actives 0.41% (n = 220,000); PPC-1 cells + TRAIL, ATPLite viability luminescence;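 active means cell killing above 50% in the first pass at 4 µM, then a duplicate retest at 5 µM averaging 50% or more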;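 further: plate controls were cells with TRAIL plus DMSO for no effect and medium-only wells lacking cells for full effect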
# SENP7 inh = inhibitors of human SENP7 protease; recombinant SENP7, Z-RLRGG-aminoluciferin luminescence, 40 min; actives 1.5% (n = 330,000); inhibition, % at 5 µM;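 active means inhibition above about 50% at the single test dose, limit read from the data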;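 further: plate controls were DMSO with enzyme for no effect and no enzyme buffer wells for full effect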
# Target sequence (Q9BQF6 706-1050 limits assumed): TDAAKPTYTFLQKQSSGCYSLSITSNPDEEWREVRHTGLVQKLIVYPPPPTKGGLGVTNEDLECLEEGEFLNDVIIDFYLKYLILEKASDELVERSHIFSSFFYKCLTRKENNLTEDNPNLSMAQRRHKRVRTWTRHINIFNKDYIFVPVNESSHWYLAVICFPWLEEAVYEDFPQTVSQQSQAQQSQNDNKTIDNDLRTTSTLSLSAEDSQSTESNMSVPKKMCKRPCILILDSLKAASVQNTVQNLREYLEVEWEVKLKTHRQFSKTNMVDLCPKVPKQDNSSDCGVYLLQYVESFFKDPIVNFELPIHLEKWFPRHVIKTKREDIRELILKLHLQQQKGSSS
# SENP8 confirm = confirmation of human SENP8 protease inhibitors; inhibition, % at 12.5 µM; Recombinant SENP8, Z-RLRGG-aminoluciferin luminescence, 60 min; shares compounds with SENP7 inh; AID 488912; actives 40% (n = 6,200);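 active means mean inhibition across replicates above about 50%, limit read from the data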
# SENP6 confirm = human SENP6 inhibition, confirmed; actives 58% (n = 6,200); recombinant SENP6, Z-RLRGG-aminoluciferin luminescence; inhibition, % at 12.5 µM; shares compounds with SENP7 inh; AID 488915
# SENP7 confirm = confirmation of human SENP7 protease inhibitors; shares compounds with SENP7 inh; recombinant SENP7, Z-RLRGG-aminoluciferin luminescence, 40 min; inhibition, % at 12.5 µM; actives 69% (n = 6,200); AID 488917
# Casp3 SENP sel = selectivity test for SENP inhibitors: human caspase-3 inhibition | inhibition, % at 12.5 µM | purified caspase-3, Z-DEVD-aminoluciferin luminescence, 60 min | actives 60% (n = 6,200) | shares compounds with SENP7 inh | AID 488918;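 active means mean inhibition above about 50%, limit read from the data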;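 further: plate controls were enzyme with DMSO for no effect and wells without caspase-3 for full effect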
# SENP luc ctr = luminescence interference (SENP counter-screen); shares compounds with SENP7 inh; inhibition, % at 12.5 µM; Pre-incubated SENP8/Z-RLRGG-aminoluciferin, luciferase luminescence interference; actives 39% (n = 6,200); AID 488919;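 active means mean inhibition above about 50% when retested at one dose, limit read from the data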;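 further: plate controls were DMSO wells with completed reaction for no effect and substrate without enzyme for full effect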
# An asterisk follows results filed as active; . = no result given. This is a sample that favours compounds with a hit; in the whole collection about 3% have one here.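 How the source made its calls, unless noted: active means mean inhibition above about 50% in the one-dose retest (limit read from the data); inactive means the rest.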
SMILES,SENP6 inh,SENP8 block-1,SENP8 block-2,TRAIL sens C8,PPC-1+TRAIL kill,SENP7 inh,SENP8 confirm,SENP6 confirm,SENP7 confirm,Casp3 SENP sel,SENP luc ctr
O=C(Nc1ccccc1C(=O)O)c1cccc(F)c1,74.8*,50.8*,23.6,2.0,.,37.8,74.8*,70.4*,92.5*,87.0*,74.7*
O=C(CN(Cc1ccco1)C(=O)CNS(=O)(=O)c1ccc(F)cc1)NCc1ccco1,-1.8,8.5,20.1,18.4,.,9.1,.,.,.,.,.
O=C(Nc1cccc(O)c1)c1ccc(C(F)(F)F)cc1,74.3*,66.9*,8.4,33.7,15.5,72.2*,68.3*,70.0*,92.4*,71.6*,63.6*
Cc1ccc(-c2cnc(C(O)c3cc(F)cc(Cl)c3)[nH]2)cc1 (stereo unspecified),.,.,5.0,-25.6,.,.,.,.,.,.,.
Cc1ccsc1C(=O)OCc1csc(-c2ccccc2)n1,96.2*,95.7*,11.8,6.6,7.1,98.6*,95.5*,91.8*,47.2,94.3*,87.8*
COc1ccc(Cc2nnc(NC(=O)c3ccccc3F)s2)cc1,2.8,9.7,6.1,-7.1,.,-1.5,.,.,.,.,.
Cc1ccc(NC(=O)c2cnccn2)cc1C,68.7*,39.1,12.2,4.9,.,70.7*,66.0*,60.8*,83.4*,84.1*,63.4*
Cc1cccc(-c2noc(-c3c(C)noc3C)n2)c1,70.8*,57.5*,25.8,7.4,19.3,47.8,28.9,37.8,52.5*,49.6,16.5
COc1cc(OC)cc(C(=O)NC2CC3CCC(C2)N3C)c1 (stereo unspecified),-18.7,6.5,-0.9,23.9,.,-3.1,.,.,.,.,.
O=C(Nc1ccccc1C(F)(F)F)c1cc2ccccc2o1,73.5*,66.5*,16.7,24.5,.,68.3*,60.5*,70.6*,91.6*,73.6*,67.3*
COc1ccccc1CNC(=O)COc1ccccc1C(=O)c1cnn(-c2ccccc2)c1,50.7*,25.4,-14.8,12.1,.,2.7,31.6,26.3,60.6*,36.6,28.0
CC(=O)Nc1ccc(-c2ccnc3c2CC(C(=O)Nc2cccc(OC(F)(F)F)c2)O3)cc1 (stereo unspecified),.,.,-11.0,9.4,.,.,.,.,.,.,.
Cc1cccn2c(=O)c3cc(C(=O)NCc4ccco4)c(=N)n(CCc4ccccc4)c3nc12,-10.0,1.6,-393.2,4.3,24.2,-4.5,.,.,.,.,.
Cc1cc(C)c2nc(NNC(=O)c3ccc(S(=O)(=O)N4CC(C)CC(C)C4)cc3)sc2c1 (stereo unspecified),-12.5,6.5,-22.4,32.1,5.9,-6.0,.,.,.,.,.
CC(C)(C)NC(=O)c1ccc(NC(=O)c2ccccc2-c2ccccc2C(=O)O)cc1,-5.7,3.9,-0.4,5.0,.,1.8,.,.,.,.,.
Cc1ccc(C)c(S(=O)(=O)N2CCN(C(=O)C3CCN(C(=O)c4ccc(F)cc4)CC3)CC2)c1,-1.9,4.7,13.2,13.7,.,-1.4,.,.,.,.,.
O=C(N/N=C/c1ccc2nccnc2c1)c1ccncc1,7.4,-5.5,-14.1,24.3,-1.5,6.3,.,.,.,.,.
COc1ccc(-n2cc3ccc([N+](=O)[O-])cc3n2)cc1,78.0*,78.3*,9.3,10.5,.,86.9*,47.1,50.7*,71.6*,59.4*,31.2
CC(=O)Oc1ccc(/C=C/c2nc3ccccc3c(=O)o2)cc1,95.7*,94.6*,-133.9,76.4*,.,98.6*,73.7*,79.4*,54.7*,68.2*,49.6
Oc1ccccc1/C=N/Nc1nc2ccccc2o1,82.5*,68.7*,-26.0,37.6,38.3,78.9*,27.6,61.9*,92.5*,66.2*,31.2
O=C(Cc1ccc(NC(=O)C2CCN(C(=O)C3CC3)CC2)cc1)Nc1cccc(C(=O)N2CCCCC2)c1,.,.,-9.3,-2.9,.,.,.,.,.,.,.
CN(C(=O)c1cccc(NC(=O)Cc2ccc(NC(=O)C3CCCN(C(=O)CCc4ccccc4)C3)cc2)c1)C1CCCCC1 (stereo unspecified),.,.,-8.5,24.6,.,.,.,.,.,.,.
C=CC(=O)N(CCC)C(c1ccccc1)c1ccccc1OC (stereo unspecified),-7.3,5.3,8.7,1.2,.,5.6,.,.,.,.,.
NC(=S)Nc1cccc(Cl)c1,-8.8,-0.8,7.6,16.2,6.4,-0.4,.,.,.,.,.
Cc1ccc(S(=O)(=O)/N=C(/NC(=S)Nc2ccccc2)c2ccccc2)cc1,73.6*,36.6,13.3,-1.8,-11.2,47.3,67.2*,65.4*,85.8*,34.8,27.9
SMILES,SENP6 inh,SENP8 block-1,SENP8 block-2,TRAIL sens C8,PPC-1+TRAIL kill,SENP7 inh,SENP8 confirm,SENP6 confirm,SENP7 confirm,Casp3 SENP sel,SENP luc ctr
C(=N\Nc1nc2ccccc2[nH]1)/c1ccc2c(c1)OCCO2,45.8,34.2,-301.3,31.7,34.6,49.9,.,.,.,.,.
N#C/C(=C\c1ccccc1)C(=O)Nc1ccccn1,-17.0,1.7,-51.3,-18.5,.,7.6,.,.,.,.,.
CCOC(=O)c1c(C)[nH]c(C(=O)Nc2ccc3c(c2)OCO3)c1C,16.1,59.5*,.,.,14.9,83.7*,8.8,80.5*,96.5*,79.4*,48.3
Cc1cc(C(=O)Nc2ccc(Cl)cc2)c(C)n1Cc1cccs1,22.7,8.4,-12.2,43.0,46.1,-9.1,.,.,.,.,.
O=C(Nc1ccc2c(c1)OCCO2)c1cccs1,76.4*,46.3,28.2,46.0,28.7,72.5*,51.4*,50.0*,84.7*,80.6*,68.3*
COc1ccc(/C=C/C(=O)c2ccc(O)cc2)cc1,90.8*,90.4*,35.0,0.1,21.1,73.9*,65.2*,47.8,64.4*,49.4,83.0*
CC(C)[C@@H](C(=O)NC1CCN(Cc2ccccc2)CC1)N1C(=O)N2CCc3c([nH]c4ccccc34)[C@@]2(C)C1=O,-1.6,-0.5,19.9,2.4,.,0.9,.,.,.,.,.
Cc1occc1C(=O)Nc1cnn(CCCC(=O)O)c1,-16.8,-15.0,3.8,-8.8,.,-11.5,.,.,.,.,.
COc1ccc(C(=O)Nc2ccc(OCC(F)(F)C(F)F)c(C(F)(F)F)c2)cc1OC,18.6,-6.8,22.6,40.8,6.2,11.6,.,.,.,.,.
Cc1ccnc(NC(=O)c2ccc(Cl)s2)c1,75.6*,66.6*,5.5,39.0,.,71.8*,76.1*,74.9*,93.2*,86.1*,77.2*
CCOc1ccc(OCC)c(NC(=O)CSCCc2ccccn2)c1,82.3*,2.3,25.7,-4.3,6.0,8.8,10.7,5.7,-3.0,-5.8,-6.0
